Assay results reported in PubChem BioAssay (NCATS).
Results filed as inconclusive are left out. Calls of active or inactive are those of the source. Calls follow the shape of the dose curve; as a rule, active = well fitted inhibition curve with a large enough effect; inconclusive = small, poorly fitted or top-dose-only effect; inactive = flat fitted curve, though single readings scatter. *1 amine or outer side, *2 acyl side, *3 side chain or, on linkers, in order; H or OH if unused. Where a SMILES comes first, the peptide text is derived from it. [ ]: non-standard residue; d: D form. X4 = CC(C)=CCc1cc(C(O)C(N[*:1])C(=O)[*:2])ccc1O

Experiments:
Assay in all cases: Cytotoxic Profiling of Annotated Libraries Using Quantitative High-Throughput Screening (AID 1296008); also: nearly all actives have a fitted effect of over 60% in size
Conditions in all cases: Five cell lines viability, CellTiter-Glo ATP luminescence, 48-72 h; max response: active compounds read low
HEK293 = system: HEK293
Procedure, shortened: (§1)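 Cytotoxicity was measured as CellTiter-Glo ATP luminescence, read after 10 min at room temperature. Compound treatment of the cells lasted 48 or 72 hr at 37 degrees Celsius in a qHTS format.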

HaCat = system: HaCat
Procedure, shortened: as §1

KB-3-1 = system: KB-3-1
Procedure, shortened: as §1

NIH3T3 = system: NIH3T3
Procedure, shortened: as §1
% is scaled to controls: 0 for no effect and ±100 for the full control effect; potency is read from the fitted curve at half-maximal effect.

C[C@@H]1O[C@@H](O[C@H]2[C@H](O)[C@@H](O)[C@H](O[C@H]3[C@H](O[C@H]4CC[C@@]5(C)C(=CC[C@@H]6C5CC[C@]5(C)[C@@H]7[C@H](C[C@@H]65)O[C@]5(CC[C@@](C)(CO[C@@H]6O[C@H](CO)[C@@H](O)[C@H](O)[C@H]6O)O5)[C@H]7C)C4)O[C@H](CO)[C@@H](O)[C@@H]3O)O[C@@H]2CO)[C@H](O)[C@H](O)[C@H]1O (some centres undefined)
active: Potency (HEK293) 1.23 µM | Potency (KB-3-1) 0.778 µM
inactive: max response (HaCat) -8.19%

CC(C)CCC[C@@H](C)[C@H]1CC[C@H]2[C@@H]3CC(=O)[C@H]4C[C@@H](O)CC[C@]4(C)[C@H]3CC[C@]12C
inactive: max response (HEK293) -0.18% | outcome (HaCat) | max response (KB-3-1) -11.4%

CC(=O)OC/C=C(\C)C(CC1C(C)=C(OC(C)=O)C(=O)C2C(C)(C)C(O)CCC12C)OC(C)=O (centres undefined)
inactive: max response (HEK293) -0.0321% | outcome (HaCat) | outcome (KB-3-1)

C[C@@H]1C(=O)OC[C@H]2C(C(=O)O)=C[C@@H]3CC(C)(C)C[C@]312
inactive: max response (HEK293) 4.25% | max response (HaCat) 3.35% | max response (KB-3-1) 5.81% | max response (NIH3T3) 4.19%

O=C(CC1C(=O)Nc2ccccc21)OC[C@H]1O[C@@H](OCCc2ccc(O)cc2)[C@H](O)[C@@H](O)[C@@H]1O (some centres undefined)
inactive: max response (HEK293) 1.16% | max response (HaCat) -16.5% | outcome (KB-3-1) | max response (NIH3T3) -0.494%

CC(=O)N[C@H]1[C@H](O[C@H]2CC[C@@]3(C)C(CC[C@]4(C)C3CC=C3C5CC(C)(C)CC[C@]5(C(=O)O)[C@H](O)C[C@]34C)C2(C)C)O[C@H](CO[C@@H]2OC[C@H](O)[C@H](O)[C@H]2O[C@@H]2OC[C@@H](O)[C@H](O)[C@H]2O)[C@@H](O)[C@@H]1O (some centres undefined)
inactive: max response (HEK293) -1.2% | max response (HaCat) -6.42% | max response (KB-3-1) 4.32% | max response (NIH3T3) -13.2%

CC(C)(C)c1ccc(S(=O)(=O)Nc2ccc(Cl)cc2C(=O)c2cc[n+]([O-])cc2)cc1
inactive: max response (HEK293) -2.23% | max response (HaCat) -10.2% | outcome (KB-3-1) | max response (NIH3T3) -1.11%

C=C(C(=O)O)C1CC(O)C2(C)CCCC(=C)C2C1 (centres undefined)
inactive: max response (HEK293) 0.173% | max response (HaCat) -8.7% | max response (KB-3-1) -0.72% | max response (NIH3T3) 2.65%

C=C1[C@H](OC(C)=O)[C@H]2[C@@H](OC(C)=O)[C@](C)(OC(C)=O)C[C@]2(OC(C)=O)C(=O)[C@H](C)/C=C/C(C)(C)C(=O)[C@H](OC(=O)C(C)C)[C@H]1OC(C)=O
inactive: max response (HEK293) 1.22% | max response (HaCat) -2.43% | outcome (KB-3-1) | max response (NIH3T3) 2.17%

CC(C)(O)/C=C/C1=CC(=O)[C@@](C)(O)C[C@H]1O
inactive: max response (HEK293) -6.16% | max response (HaCat) 4.28% | max response (KB-3-1) 7.85% | max response (NIH3T3) -2.07%

NC(=O)c1cnc(NCCc2ccc(O)c(Cl)c2)nc1NCc1ccccc1
active: Potency (HEK293) 6.51 µM | Potency (HaCat) 14.6 µM | Potency (KB-3-1) 16.4 µM | Potency (NIH3T3) 5.17 µM

O=C(O)c1cc(I)ccc1NC(=O)[C@H](Cc1ccccc1)NCc1ccccc1
inactive: max response (HEK293) -1.33% | max response (HaCat) -2.36% | max response (KB-3-1) -0.475% | max response (NIH3T3) 1.92%

C[C@@H]1O[C@@H](O[C@H]2[C@H](O[C@H]3[C@H](O)[C@@H](C(=O)O)O[C@@H](O[C@H]4CC[C@@]5(C)C(CC[C@]6(C)C5CC[C@]57OC[C@@]8(CCC(C)(C)CC85)[C@H](O)C[C@]76C)C4(C)C)[C@@H]3O[C@@H]3O[C@H](CO)[C@@H](O[C@@H]4OC[C@@H](O)[C@H](O)[C@H]4O)[C@H](O)[C@H]3O)O[C@H](CO)[C@H](O)[C@@H]2O)[C@H](O)[C@H](O)[C@H]1O (some centres undefined)
inactive: max response (HEK293) -0.169% | max response (HaCat) 1.4% | outcome (KB-3-1) | max response (NIH3T3) 2.61%

Cc1nc2ccc(Oc3ccc(F)cc3)cc2c(=O)n1C[C@H]1CCCN(C(C)C)C1
inactive: max response (HEK293) -15.9% | outcome (HaCat) | max response (KB-3-1) 5.64%

C=C1CCC2C(C)(C(=O)OC)CCCC2(C)C1CCC(C)CC(=O)O (centres undefined)
inactive: max response (HEK293) -9.98% | max response (HaCat) -22.8% | max response (KB-3-1) 0.0997% | max response (NIH3T3) 2.98%

CC(C)c1ccc2c(c1)C(=O)CC1[C@@](C)(C(=O)O)CCC[C@]21C (some centres undefined)
inactive: max response (HEK293) 3.51% | max response (HaCat) -7.44% | max response (KB-3-1) -10.5% | max response (NIH3T3) 0.286%

C=C1CCC2C(C)(C)C(O)CCC2(C)C1CCC(C)CCO (centres undefined)
active: Potency (HEK293) 11.4 µM
inactive: max response (HaCat) -1.49% | max response (KB-3-1) -10.1% | max response (NIH3T3) -0.535%

CC(C)(C)Nc1nc2cc(Cl)c(Cl)cc2nc1S(C)(=O)=O
active: Potency (HEK293) 4.11 µM | Potency (HaCat) 5.8 µM | Potency (KB-3-1) 13 µM

Cc1cn(C2C=CC(CO)O2)c(=O)[nH]c1=O (centres undefined)
inactive: max response (HEK293) -22.8% | max response (HaCat) -43.4% | max response (KB-3-1) 6.19% | max response (NIH3T3) -7.77%

CC1(C)CCCC2(C)C(CO)C(CO)=CCC12 (centres undefined)
inactive: max response (HEK293) -4.79% | max response (HaCat) 0.151% | max response (KB-3-1) -2.42% | max response (NIH3T3) -1.37%

Cc1cc(C)cc(C(=O)NOCCCCCC(=O)NO)c1
active: Potency (HEK293) 1.64 µM | Potency (HaCat) 1.84 µM | Potency (KB-3-1) 2.06 µM | Potency (NIH3T3) 5.8 µM

COC(=O)C(C)C1CCC2(C)C(=O)C=CC(C)(O)C2C1O (centres undefined)
inactive: max response (HEK293) -6.36% | max response (HaCat) 4.7% | outcome (KB-3-1) | max response (NIH3T3) 2.97%

CC1(C(=O)O)CCCC2(C)C3=CCC4CC3(CCC12)CC4CO (centres undefined)
inactive: max response (HEK293) -3.78% | max response (HaCat) 2.08% | max response (KB-3-1) 2.22% | max response (NIH3T3) -1.37%

COC(=O)C1=CO[C@@H](O[C@@H]2O[C@H](CO)[C@@H](O)[C@H](O)[C@H]2O)C2C1C(=O)C[C@H]2C (some centres undefined)
inactive: max response (HEK293) -7.74% | outcome (HaCat) | outcome (KB-3-1) | max response (NIH3T3) 2.63%

C[C@@H]1C[C@@H]([C@@H](O)C(C)(C)O)O[C@H]2C[C@@]3(C)C(=C12)C[C@H](O)[C@H]1[C@@]2(C)CCC(=O)C(C)(C)C2CC[C@@]13C (some centres undefined)
inactive: max response (HEK293) 3.48% | max response (HaCat) -11.9% | max response (KB-3-1) 5.24% | max response (NIH3T3) -0.489%

C=CCC1=C[C@]2(OC)[C@H](C)[C@@H](c3ccc(O)c(OC)c3)O[C@]2(OC)CC1=O
inactive: max response (HEK293) 0.3% | max response (HaCat) 3.92% | max response (KB-3-1) 5.23% | max response (NIH3T3) 0.772%

CC1OC(OC2C(C)OC(OC3C(OC(=O)C45CCC(C)(C)CC4C4=CCC6C7(C)CCC(OC8OC(C(=O)O)C(O)C(O)C8OC8OC(CO)C(O)C(OC9OC(C)C(O)C(O)C9O)C8O)C(C)(CO)C7CCC6(C)C4(C)CC5)OC(CO)C(O)C3O)C(O)C2O)C(O)C(O)C1O (centres undefined)
inactive: max response (HEK293) 1.99% | max response (HaCat) -14.7% | outcome (KB-3-1) | max response (NIH3T3) -18.1%

Cn1nnc(-c2ccc(-c3ccc(N4C[C@H](CO)OC4=O)cc3F)cn2)n1
active: Potency (HEK293) 4.11 µM
inactive: max response (HaCat) -5.65% | max response (KB-3-1) -14% | outcome (NIH3T3)

CCCN1CCN(c2ccc(C(=O)NC3(C(=O)NCC#N)CCCCC3)cc2)CC1
inactive: max response (HEK293) -5.14% | max response (HaCat) -5.96% | max response (KB-3-1) -7.48% | max response (NIH3T3) 1.62%

C=CC(=O)Nc1cccc(Nc2nc(Nc3ccc(N4CCN(C(C)=O)CC4)cc3OC)ncc2C(F)(F)F)c1
active: Potency (HEK293) 6.51 µM | Potency (HaCat) 2.91 µM | Potency (KB-3-1) 11.6 µM

OC[C@H]1O[C@@H](OC(CCCCc2ccc(O)cc2)CCc2ccc(O)cc2)[C@H](O)[C@@H](O)[C@@H]1O (some centres undefined)
inactive: max response (HEK293) -49.4% | max response (HaCat) -20.5% | outcome (KB-3-1) | max response (NIH3T3) -27.4%

COc1cc(/C=C/CO)cc(OC)c1O[C@@H]1O[C@H](CO[C@@H]2O[C@H](CO)[C@@H](O)[C@H](O)[C@H]2O)[C@@H](O)[C@H](O)[C@H]1O
inactive: max response (HEK293) 1.54% | max response (HaCat) 4.69% | max response (KB-3-1) 9.56% | max response (NIH3T3) -3.2%

COc1cc2c(cc1OC)[C@@H]1[C@H](O)[C@@H](OC)C=C3CCN(C2)[C@H]31
inactive: max response (HaCat) -24.8%
active: Potency (HEK293) 4.53 µM | Potency (KB-3-1) 7.18 µM | Potency (NIH3T3) 3.6 µM

Cc1cccc(Oc2cnc(=O)[nH]c2)c1
inactive: max response (HEK293) 2.27% | max response (HaCat) -9.89% | max response (KB-3-1) 3.8% | max response (NIH3T3) -28.2%

COc1cc(C)c(C(=O)Oc2cc(C)c(C(=O)Oc3cc(C)c(C(=O)NC(C)C(=O)O)c(O)c3)c(O[C@@H]3O[C@H](CO)[C@@H](O)[C@H](O)[C@H]3OC(C)=O)c2)c(OC)c1 (some centres undefined)
inactive: max response (HEK293) -3.13% | max response (HaCat) -13.9% | max response (KB-3-1) -6.88%

CC(C)=CCc1cc(C(O)C2NC(=O)CNC(=O)C(Cc3c[nH]c4ccccc34)NC(=O)C3CCCN3C(=O)CNC(=O)C(C(C)C)NC(=O)CNC2=O)ccc1O (centres undefined) (cyclo(G[X4]GVGPW); configuration not given here)
inactive: max response (HEK293) -8.38% | max response (HaCat) -16.9% | max response (KB-3-1) 5.04% | outcome (NIH3T3)

CC1=C(C(=O)O)/C(=C\CO[C@@H]2O[C@H](CO)[C@@H](O)[C@H](O)[C@H]2O)C(OC(=O)/C=C/c2ccc(O)cc2)C1 (some centres undefined)
inactive: max response (HEK293) 0.858% | max response (HaCat) -26% | max response (KB-3-1) 8.61% | max response (NIH3T3) -19.1%

C[C@H]1CC[C@@H]2N(C1)C[C@@H]1[C@H]([C@@H](O)[C@H](O)[C@]3(O)[C@H]1C[C@@]14OC5(O)[C@@H](C[C@@H](O)[C@@H]31)[C@]4(C)CC[C@@H]5O)[C@]2(C)O
inactive: max response (HEK293) -8.96% | max response (HaCat) -17.6% | outcome (KB-3-1) | max response (NIH3T3) 0.156%

C=C(CCC1=C(C)[C@H]2[C@H](CC3[C@@H]4CC=C5C[C@@H](O)C[C@@H](O)[C@]5(C)C4[C@H](O)C[C@@]32C)O1)CO[C@@H]1O[C@H](CO)[C@@H](O)[C@H](O)[C@H]1O (some centres undefined)
active: Potency (HEK293) 1.37 µM | Potency (HaCat) 4.32 µM | Potency (KB-3-1) 1.72 µM
inactive: max response (NIH3T3) 0.743%
